From PubChem
A selection: hits, their analogues and other compounds. The true share with any hit is near 2.1%.
TDP-43 yeast inh = TDP-43 toxicity inhibition in yeast; TDP-43 expressing yeast growth rescue, BacTiter-Glo, 24 h; Potency, µM (titrated, usually from 46.1 µM), for the others: at the highest dose growth rescue (activation), hits mostly activators; 1.8% of 410,000 active; AID 652104; also: % of control where 0% means no effect; nearly all actives have a fitted effect of over 50% in size
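Yeast cells expressing TDP-43 under galactose induction are exposed to compounds for 24 hr at 30 deg C. BacTiter-Glo luminescence measures growth, so protective compounds score as activators.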
aSyn rescue = inhibitors of alpha-synuclein toxicity in yeast. Yeast expressing alpha-synuclein, growth rescue, BacTiter-Glo, 24 h. Potency, µM (doses to about 46.1 µM), for inactives: top-dose growth rescue (activation), hits mostly activators. 0.14% of 370,000 active; also: % of control where 0% means no effect; nearly all actives have a fitted effect of over 65% in size
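Screening used galactose-induced yeast with toxic alpha-synuclein levels, exposed to compound for 24 hr at 30 deg C. Cell growth, read with BacTiter-Glo luminescence, gave the measured signal.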
FUS yeast rescue = rescues growth of FUS-expressing yeast; S. cerevisiae FUS-expressing, growth rescue, OD600, 24 h; Potency, µM (highest dose often 76.6 µM), actives largely listed as activators; 0.24% of 390,000 active; AID 1347120;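 also: plate controls were DMSO vehicle for no effect and reference control for full effect; nearly all actives have a fitted effect of over 55% in size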
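Galactose (2%) drives FUS expression in yeast precultured in raffinose; seeding density OD 0.005. Test compounds incubated 24hr at 30C and 99% humidity before absorbance at 600 nm was measured.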
Abeta rescue = compounds reversing amyloid beta toxicity in yeast. yeast expressing A-beta42, growth rescue, OD600, 48 h; response scale: 0% DMSO, 100% iron-clioquinol control. Potency, µM (titrated, usually from 46.1 µM), actives largely listed as activators. 0.063% of 410,000 active. AID 1347071; also: nearly all actives have a fitted effect of over 55% in size
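Growth rescue measured by 600 nm absorbance after 48 h yeast culture at 30 C with compound. Values normalized between DMSO and an equimolar ferric chloride plus clioquinol control.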
The depositor's hits bear a star; [ ] = remark or other dose. Calls follow the shape of the dose curve; as a rule, active = well fitted curve in the direction sought with a large enough effect; inconclusive = small, poorly fitted or top-dose-only effect, or another doubt; inactive = no such curve, though single readings can be large; an effect the other way counts as inactive or inconclusive. Potency is read from the fitted curve at half-maximal effect.

N#CCC[C@H]1CC[C@]2(CCCN(C(=O)C3CCCCC3)C2)O1 was read as FUS yeast rescue inactive.
CCc1ccc(C(=O)c2cn(CC(=O)Nc3ccc4c(c3)OCO4)c3ccc(CC)cc3c2=O)cc1 was read as TDP-43 yeast inh -13.0%, FUS yeast rescue inactive and Abeta rescue inactive.
`O=C(COC(=O)Cc1ccc(Cl)cc1Cl)Nc1ccccc1OC(F)F` gave TDP-43 yeast inh 20µM*, aSyn rescue 8.6%, FUS yeast rescue inactive and Abeta rescue inactive.
Screening O=C(NCc1cccc(Cl)c1)c1ccc(-c2ccc(F)c(F)c2)c2ccoc12 returned TDP-43 yeast inh 0.0%, aSyn rescue 7.9%, FUS yeast rescue inactive and Abeta rescue inactive.
Screening CCN(CC)C(=O)N1CCN(/[N+]([O-])=N/Oc2ccc([N+](=O)[O-])cc2[N+](=O)[O-])CC1 returned aSyn rescue -58.5%.
`COc1cccc(NC(=O)c2cnn(-c3ccccc3)c2C)c1` gave TDP-43 yeast inh 20µM*, aSyn rescue 3.3%, FUS yeast rescue inactive and Abeta rescue inactive.
For COCCN1C(=O)C(C(=O)OC)CC2=C1CC(C)(C)CC2=O (stereo not drawn) the results were TDP-43 yeast inh 8.4%, aSyn rescue 1.7%, FUS yeast rescue inactive and Abeta rescue inactive.
`Cc1cccc(C)c1NC(=O)C(c1ccccc1)n1c(=O)c(-c2cc3ccccc3[nH]2)nc2ccccc21` (stereo not drawn) gave TDP-43 yeast inh inconclusive, aSyn rescue -0.1%, FUS yeast rescue inactive and Abeta rescue inconclusive.
Screening O=C(CNc1ccccc1-c1ccccc1)NCc1ccccc1 returned TDP-43 yeast inh 20µM*, aSyn rescue 6.5% and Abeta rescue inactive.
For C[C@@]12C(=O)Nc3ccc(Cl)cc3C(=O)N1[C@H]1c3ccccc3OC[C@@H]1[C@@H]2c1ccccc1 the results were TDP-43 yeast inh -46.6%, aSyn rescue -1.6%, FUS yeast rescue 28.2µM* and Abeta rescue inactive.
Screening O=S(=O)(c1cc(Cl)ccc1Cl)N1CCCCC1 returned TDP-43 yeast inh 15.8µM*, aSyn rescue 9.6%, FUS yeast rescue inactive and Abeta rescue inactive.
Screening CCOC(=O)C1(Cc2ccccc2C)CCCN(C(=O)c2ccc(C(C)=O)s2)C1 (stereo not drawn) returned TDP-43 yeast inh 27.3%, aSyn rescue 2.1%, FUS yeast rescue inactive and Abeta rescue inactive.
Screening c1csc(CSc2nnc3sc4ccccc4n23)c1 returned TDP-43 yeast inh 14.1µM*, aSyn rescue -0.6%, FUS yeast rescue inactive and Abeta rescue inactive[9.22 µM].
`CCC(C)c1ccc(S(=O)(=O)N2CCN3CCCC3C2)cc1` (stereo not drawn) gave TDP-43 yeast inh 0.3%, aSyn rescue -15.8%, FUS yeast rescue inactive and Abeta rescue inactive.
For Cc1ccc(NS(=O)(=O)c2ccc(-c3cnc(C4CC4)o3)cc2)c(C)c1 the results were TDP-43 yeast inh 28.2µM*, aSyn rescue inconclusive and FUS yeast rescue inconclusive.
Cc1ccc(-c2ccc(CCC(=O)O)n2NC(N)=S)cc1 was read as TDP-43 yeast inh 5.1%, aSyn rescue 5.0%, FUS yeast rescue inactive and Abeta rescue inactive.
For Fc1cccc(Cc2c(-c3cccc(Br)c3)nc3ccc(Cl)cn23)c1 the results were TDP-43 yeast inh 25.1µM*, aSyn rescue -2.0%, FUS yeast rescue inactive and Abeta rescue inactive.
For CCOc1ccc(C(=O)COc2ccc(NC(C)=O)cc2)cc1 the results were TDP-43 yeast inh -1.0%, aSyn rescue 6.9%, FUS yeast rescue 11.2µM* and Abeta rescue inactive.
Screening Cc1ccc(C(C)NC(=S)NC2CCCCC2)c(C)c1 (stereo not drawn) returned TDP-43 yeast inh 19.8%, aSyn rescue -25.4%, FUS yeast rescue inactive and Abeta rescue 11.2µM*.
For O=S(=O)(c1ccccc1Cl)N1CCN(c2nc(-c3cccs3)nc3ccccc23)CC1 the results were aSyn rescue -13.2%.
COC1=CC(=O)OC12CCCCC2 was read as TDP-43 yeast inh 16.4%, aSyn rescue 0.7%, FUS yeast rescue inactive and Abeta rescue inactive.
Screening Cc1c(C(=O)Nc2cccnc2)oc2ccc(Br)cc12 returned TDP-43 yeast inh 8.91µM*, aSyn rescue -11.3%, FUS yeast rescue inactive and Abeta rescue inactive.
For COc1cc(C(O)c2nc(-c3ccccc3OC)cs2)ccc1F (stereo not drawn) the results were TDP-43 yeast inh 17.8µM*, aSyn rescue inconclusive, FUS yeast rescue inactive and Abeta rescue inactive.
`Cc1cc(N2CCN(C(=O)c3ccoc3)CC2)n2nc(-c3ccccc3)cc2n1` gave TDP-43 yeast inh -6.8%, aSyn rescue -0.3%, FUS yeast rescue inactive and Abeta rescue inactive.
For CC1=C(C(=O)N2CCOCC2)CC(CC(=O)NC2CC2)C(=O)N1Cc1ccc(C(C)(C)C)cc1 (stereo not drawn) the results were TDP-43 yeast inh 0.6%, aSyn rescue -3.2%, FUS yeast rescue inactive and Abeta rescue inactive.
For CC(C)Nc1nc(-c2ccccc2CO)c2sccc2n1 the results were TDP-43 yeast inh inconclusive, aSyn rescue -20.8%, FUS yeast rescue inactive and Abeta rescue inactive.
For Cc1ccccc1OCC(=O)Nc1ccccc1N1CCC(C)CC1 the results were TDP-43 yeast inh 9.3%, aSyn rescue 13.9%, FUS yeast rescue inactive and Abeta rescue inactive.
For Cc1nc(CS(=O)(=O)c2ccccc2)cc(Sc2ccccc2Cl)n1 the results were TDP-43 yeast inh 31.6µM*, aSyn rescue 11.1%, FUS yeast rescue inactive and Abeta rescue inactive[9.22 µM].
For COC(=O)CCn1c(C)cc(C(=O)COc2ccccc2C(N)=O)c1C the results were TDP-43 yeast inh -11.6%, aSyn rescue 5.7%, FUS yeast rescue inactive and Abeta rescue inactive.
For c1coc(-c2cc3nc(NCc4ccc5c(c4)OCO5)ccn3n2)c1 the results were TDP-43 yeast inh 17.8µM*, aSyn rescue 6.3%, FUS yeast rescue inactive and Abeta rescue inactive.
For CC(C)c1cccc(-c2csc(C(O)c3ccc(F)c(F)c3)n2)c1 (stereo not drawn) the results were TDP-43 yeast inh -72.2%, aSyn rescue -29.2%, FUS yeast rescue inactive and Abeta rescue inactive.
`Cc1ccc(CNS(=O)(=O)c2ccc(C)s2)cc1` gave TDP-43 yeast inh inconclusive, aSyn rescue 4.3%, FUS yeast rescue inactive and Abeta rescue inactive.
Cc1cccc2cc3c(N)c(C#N)sc3nc12 was read as TDP-43 yeast inh 3.16µM*, aSyn rescue inconclusive, FUS yeast rescue inactive and Abeta rescue inactive.
